Active and inactive are the calls of the source. The calls were made as follows: active = hit-call score of the fitted dose curve at least 0.9, where 1 is the maximum; inactive = score below 0.9.
Columns and labels:
[1] = read-out: Vascular cell adhesion molecule 1 (VCAM1), VCAM1 (gene 7412); experiment: BSK_hDFCGF_VCAM1: BioMAP Diversity Plus: hDFCGF Assay for Vascular cell adhesion molecule 1 (VCAM1) Biomarker Activity (AID 2283065); conditions: primary human foreskin fibroblasts; actives raise or lower the signal;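 as to AC50: VCAM-1 protein level quantified by ELISA after 24 h chemical exposure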
Procedure, shortened: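 Human foreskin fibroblast primary cells, chemical exposure 24 h; VCAM-1 by ELISA; bidirectional fit, DMSO = negative control/baseline.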

[2] = read-out: Plasminogen activator inhibitor-1 (PAI1), SERPINE1 (gene 5054); experiment: BSK_hDFCGF_PAI1: BioMAP Diversity Plus: hDFCGF Assay for Plasminogen activator inhibitor-1 (PAI1) Biomarker Activity (AID 2283066); conditions: primary human foreskin fibroblasts; actives raise or lower the signal
Procedure, shortened: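 PAI-1 levels in human dermal foreskin fibroblasts were quantified by ELISA 24 h after dosing, with gain or loss analysed against DMSO. Overt cytotoxicity was checked by sulforhodamine B total-protein staining in parallel cultures.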

[3] = read-out: Intercellular Adhesion Molecule 1 (ICAM1), ICAM1 (gene 3383); experiment: BSK_KF3CT_ICAM1: BioMAP Diversity Plus: KF3CT Assay for Intercellular Adhesion Molecule 1 (ICAM1) Biomarker Activity (AID 2283067); conditions: primary human keratinocytes with fibroblasts; actives raise or lower the signal
Procedure, shortened: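 ICAM-1 levels are measured by ELISA 24 h after dosing a primary human co-culture of keratinocytes and foreskin fibroblasts. Activity in either direction is fitted relative to DMSO vehicle.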

[4] = read-out: Interleukin-1 alpha (IL1a), IL1A (gene 3552); experiment: BSK_KF3CT_IL1a: BioMAP Diversity Plus: KF3CT Assay for Interleukin-1 alpha (IL1a) Biomarker Activity (AID 2283070); conditions: primary human keratinocytes with fibroblasts; actives raise or lower the signal
Procedure, shortened: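 Readout is IL-1a level by ELISA, compared bidirectionally with DMSO as baseline. Cells: human keratinocytes co-cultured with foreskin fibroblasts, harvested 24 h post-dose.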

[5] = read-out: Transforming growth factor beta 1 (TGFb1), TGFB1 (gene 7040); experiment: BSK_KF3CT_TGFb1: BioMAP Diversity Plus: KF3CT Assay for Transforming growth factor beta 1 (TGFb1) Biomarker Activity (AID 2283072); conditions: primary human keratinocytes with fibroblasts; actives raise or lower the signal
Procedure, shortened: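 ELISA quantifies TGF-b1 at 24 h post-dose in a primary human skin co-culture of keratinocytes and fibroblasts, with gain or loss judged against DMSO. Parallel SRB total-protein staining flags overt cytotoxicity.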

[6] = read-out: C-C motif chemokine 2 (Homo sapiens) (UniProt P13500); experiment: BSK_KF3CT_MCP1: BioMAP Diversity Plus: KF3CT Assay for Monocyte Chemoattractant Protein 1 (MCP1/CCL2) Biomarker Activity (AID 2283073); conditions: primary human keratinocytes with fibroblasts; actives raise or lower the signal
Procedure, shortened: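 ELISA readout of MCP-1 after 24 h chemical dosing of a human skin primary co-culture of keratinocytes and foreskin fibroblasts. Activity was fitted in both directions against DMSO.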

[7] = read-out: Matrix Metallopeptidase 9 (MMP9), MMP9 (gene 4318); experiment: BSK_KF3CT_MMP9: BioMAP Diversity Plus: KF3CT Assay for Matrix Metallopeptidase 9 (MMP9) Biomarker Activity (AID 2283074); conditions: primary human keratinocytes with fibroblasts; actives raise or lower the signal;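 as to AC50: MMP9 protein level quantified by ELISA in the co-culture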
Procedure, shortened: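 Values come from bidirectional fitting relative to DMSO of MMP-9 levels, which were measured by ELISA. Measurements were taken 24 h after chemical dosing of a keratinocyte and foreskin fibroblast co-culture.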

[8] = read-out: TIMP metallopeptidase inhibitor 2 (TIMP2), TIMP2 (gene 7077); experiment: BSK_KF3CT_TIMP2: BioMAP Diversity Plus: KF3CT Assay for TIMP metallopeptidase inhibitor 2 (TIMP2) Biomarker Activity (AID 2283071); conditions: primary human keratinocytes with fibroblasts; actives raise or lower the signal
Procedure, shortened: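 TIMP-2 measured by ELISA at 24 h in human keratinocyte/fibroblast primary co-cultures exposed to chemicals. Both increases and decreases were fitted against DMSO. Parallel cultures were stained with SRB for total protein as an overt-cytotoxicity check.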

[9] = BSK_KF3CT_SRB: Viability Assessment in the BioMAP Diversity Plus: KF3CT Assay (AID 2283069); conditions: primary human keratinocytes with fibroblasts;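 also: read 24 h after compound addition; fitted for both signal gain and loss against DMSO baseline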
Procedure, shortened: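 Overt cytotoxicity is assessed as total protein by sulforhodamine B staining in parallel human skin co-cultures at 24 h after dosing. DMSO serves as negative control and baseline.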

## CC(C)=CCCC(C)=CC=O
[1]
  outcome: inactive
[2]
  outcome: inactive
[3]
  outcome: inactive
[4]
  outcome: inactive
[5]
  outcome: inactive
[6]
  outcome: inactive
[7]
  outcome: inactive

## CC(=O)c1ccc2c(c1)[C@H](NC(=O)c1ccc(F)cc1)[C@@H](O)C(C)(C)O2
[1]
  outcome: inactive
[2]
  outcome: inactive
[3]
  outcome: inactive
[4]
  outcome: inactive
[5]
  outcome: inactive
[6]
  outcome: inactive
[7]
  outcome: inactive

## CC(=O)OCCC(C)C
[1]
  outcome: inactive
[2]
  outcome: inactive
[3]
  outcome: inactive
[4]
  outcome: inactive
[8]
  outcome: inactive
[5]
  outcome: inactive
[6]
  outcome: inactive
[7]
  outcome: inactive

## Cc1[nH]cnc1C[C@H]1CCc2c(C)c3ccccc3n2C1=O
[1]
  outcome: inactive
[2]
  outcome: inactive
[3]
  outcome: inactive
[4]
  outcome: inactive
[8]
  outcome: inactive
[5]
  outcome: inactive
[6]
  outcome: inactive
[7]
  outcome: inactive

## CCOCCO
[2]
  outcome: inactive
[3]
  outcome: inactive
[4]
  outcome: inactive
[5]
  outcome: inactive
[6]
  outcome: inactive
[7]
  outcome: inactive

## CC1(C)C(=O)N(Br)C(=O)N1Br
[1]
  outcome: inactive
[2]
  outcome: inactive
[3]
  outcome: inactive
[4]
  outcome: inactive
[5]
  outcome: inactive
[6]
  outcome: inactive
[7]
  outcome: inactive

## O=C(O)c1cccc(Oc2ccccc2)c1
[1]
  outcome: inactive
[2]
  outcome: inactive
[3]
  outcome: inactive
[4]
  outcome: inactive
[8]
  outcome: inactive
[5]
  outcome: inactive
[6]
  outcome: inactive
[7]
  outcome: inactive

## CCC(C)(C)C(=O)O[C@H]1C[C@@H](C)C=C2C=C[C@H](C)[C@H](CC[C@@H]3C[C@@H](O)CC(=O)O3)[C@H]21
[1]
  AC50: 33.9 µM (active)
[2]
  AC50: 23.4 µM (active)
[3]
  AC50: 31.2 µM (active)
[9]
  AC50: 34.8 µM (active)
[4]
  AC50: 34.9 µM (active)
[5]
  AC50: 31.4 µM (active)
[6]
  AC50: 36.9 µM (active)
[7]
  AC50: 31.6 µM (active)

## CCCCCCc1ccc(O)cc1O
[1]
  AC50: 28.1 µM (active)
[2]
  AC50: 30.7 µM (active)
[3]
  AC50: 31.3 µM (active)
[4]
  AC50: 30.3 µM (active)
[8]
  AC50: 32.7 µM (active)
[5]
  AC50: 29.7 µM (active)
[6]
  AC50: 26.2 µM (active)
[7]
  AC50: 34.1 µM (active)

## O=c1n(CC2CO2)c(=O)n(CC2CO2)c(=O)n1CC1CO1 (stereo not drawn)
[1]
  AC50: 11.6 µM (active)
[2]
  AC50: 22 µM (active)
[3]
  outcome: inactive
[4]
  outcome: inactive
[8]
  outcome: inactive
[5]
  outcome: inactive
[6]
  outcome: inactive
[7]
  AC50: 20 µM (active)

## CC[C@H](C)C(=O)O[C@H]1C[C@@H](C)C=C2C=C[C@H](C)[C@H](CC[C@@H]3C[C@@H](O)CC(=O)O3)[C@H]21
[1]
  AC50: 29.8 µM (active)
[2]
  AC50: 31.9 µM (active)
[3]
  AC50: 33.6 µM (active)
[4]
  AC50: 33.5 µM (active)
[8]
  AC50: 33.8 µM (active)
[5]
  AC50: 33.3 µM (active)
[6]
  AC50: 32.5 µM (active)

## CNCc1ccc(NC(=O)c2c[nH]c3c2C(=O)CCC3)cc1
[1]
  outcome: inactive
[2]
  outcome: inactive
[3]
  outcome: inactive
[4]
  outcome: inactive
[8]
  outcome: inactive
[5]
  outcome: inactive
[6]
  outcome: inactive
[7]
  outcome: inactive

## Cn1c(=O)c2c(ncn2C)n(C)c1=O
[1]
  outcome: inactive
[2]
  outcome: inactive
[3]
  outcome: inactive
[9]
  outcome: inactive
[4]
  outcome: inactive
[5]
  outcome: inactive
[6]
  outcome: inactive
[7]
  outcome: inactive

Reference: PubChem BioAssay (EPA / NIEHS)
